# Among all 360,000 compounds or so, about 3,700 (1%) were called active. About 2% were inconclusive and are not listed.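 The calls were made as follows: active = normalized GFP-positive differentiation at or above the plate's own cutoff, the solvent-only control mean plus 3 SD; inconclusive = no clear call, values can overlap the other calls; inactive = the rest.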 The full list was thinned out, with actives kept by preference.
# Test: induction of myeloid progenitor differentiation, primary screen, cell-based, flow cytometry, MLPCN library (AID 624256);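 as to GFP+ MAC1+ double positive: cells exposed to compound for four days before flow analysis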;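 as to normalized GFP-positive differentiation: cells exposed to compound for four days before flow analysis; 0% = DMSO wells and 100% = fulvestrant positive control at 5 µM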
# Conditions: ER-HoxA9 myeloid progenitors, lysozyme-GFP differentiation, at 10 µM; GFP+ MAC1+ double positive: measured here: differentiation confirmed by MAC1 staining, stronger effect = higher value; normalized GFP-positive differentiation: stronger effect = higher value
SMILES,GFP+ MAC1+ double positive [%],outcome,normalized GFP-positive differentiation
CCCCNC(=O)c1nc(C2CCN(S(=O)(=O)c3ccc(F)c(F)c3)CC2)oc1-c1cccc(C(F)(F)F)c1,0.6,inactive,
Cc1nc2cc(NC(=O)Nc3cccc(F)c3)ccc2n1C,0.6,inactive,
COc1cc(N=Cc2c(O)[nH]c3ccccc23)cc(OC)c1OC,16.7,,15.8% (active)
O=C1NC[C@H](Cc2ccc(O)cc2)N(C[C@H]2CCCN2C[C@H](Cc2ccccc2)N2C[C@H](Cc3ccccc3)N(CCc3ccccc3)C(=O)C2=O)C1=O,1,inactive,
O=[N+]([O-])c1ccc(CN2CC(N3CC=CC3)CS2(=O)=O)cc1 (stereo not drawn),0.8,inactive,
O=c1c(-c2ccc(Cl)cc2)[n+]([O-])c2ccccc2n1OCc1nc2ccccc2[nH]1,0.7,inactive,
COc1ccc(N(CCC#N)S(=O)(=O)c2ccc(Cl)cc2)cc1,6.2,,17% (active)
COc1cccc(-c2ccc3c(c2)N(Cc2ccccc2OC)C(=O)C(C)S3)c1 (stereo not drawn),0.8,inactive,
Cc1ccc2nc(NC(=O)CSc3nc(=O)n(CCCN(C)C)c4c3CCC4)sc2c1,1.3,inactive,
Cc1ccc(C(=O)Nc2ncccc2C)cc1S(=O)(=O)N1CCOCC1,0.8,inactive,
CCN(CC)S(=O)(=O)c1ccc(N2CCOCC2)c(NC(=O)c2ccc(=O)n(C)n2)c1,0.1,inactive,
COc1ccc(NC(=O)/C(C#N)=C\c2cc(OC)c(OCc3ccc(C(=O)O)cc3)cc2Br)cc1,0.2,inactive,
COc1cccc(OC)c1C(=O)NC(=S)NCc1ccco1,0.3,inactive,
CC(=O)Nc1cccc(-c2cc(NC=O)c3ncc(-c4ccc(F)c(Cl)c4)n3c2)c1,1.3,inactive,
COc1c(C)cc(C(O)c2ncc(-c3cccc(C(F)(F)F)c3)[nH]2)cc1C (stereo not drawn),1.2,inactive,
Cc1c(C(=O)OCC(=O)N(CCC#N)c2ccccc2)oc2c1ccc1ccccc12,5,,26.9% (active)
O=C1Nc2cc(C(=O)N3CCN(c4ccc(F)cc4)CC3)ccc2NC1CSCc1cccc(F)c1 (stereo not drawn),10.1,,56.9% (active)
O=C(CN1CCN(c2ccc(Cl)cc2)CC1)c1ccccc1,0.3,inactive,
COc1ccc(-c2nc3ccc(Br)cn3c2Cc2ccc(C)cc2)cc1OC,0.6,inactive,
Cc1ccc(C(=O)NC2CCCC(C)C2C)cc1S(=O)(=O)N1CCCCC1 (stereo not drawn),2.2,,27.1% (active)
CCc1nc2oc3ccccc3c(=O)c2c(=O)n1Cc1ccc(OC)cc1,3.7,,16.2% (active)
CC(C)(O)C#Cc1ccc(CNC[C@H]2O[C@@H](n3cnc4c(=O)[nH]c(N)nc43)[C@H](O)[C@@H]2O)s1,0.8,inactive,

SMILES,GFP+ MAC1+ double positive [%],outcome,normalized GFP-positive differentiation
Cc1ccc(S(=O)(=O)NCC(C)NS(C)(=O)=O)cc1 (stereo not drawn),2,inactive,
O=C(Nc1ccc(S(=O)(=O)NCC2CCCO2)cc1)c1ccc(F)cc1 (stereo not drawn),0.4,inactive,
CC(C)(C)C1C/C(=C/c2ccco2)C(=O)/C(=C/c2ccco2)C1 (stereo not drawn),0.5,,92.8% (active)
CS(=O)(=O)c1ccc2c(c1)SC1=NC(=O)/C(=C/c3ccco3)C(=N)N12,6.9,inactive,
CC1(C)OC(=O)C2=C(C[C@@H](C3CC3)O[C@H]2c2ccc(Cl)cc2)O1,1.4,inactive,
Nc1ccccc1SC(C[N+](=O)[O-])c1ccccc1 (stereo not drawn),1.1,inactive,
CCN(CC)c1ccc([N+](=O)[O-])cc1C(=O)O,0.9,inactive,
S=c1[nH]nc(-c2cccs2)n1/N=C/c1cn(-c2ccccc2)nc1-c1ccc(Cl)cc1,0.1,inactive,
O=C(NCc1ccc(F)cc1)c1cc(C2CCCCN2C(=O)c2ccccn2)on1 (stereo not drawn),2.6,inactive,
O=C(Cc1csc(Nc2nc(=S)[nH]c3ccccc23)n1)NCCCN1CCN(c2cccc(Cl)c2)CC1,1,inactive,
O=S(=O)(Nc1cc(Cl)ccc1N1CCOCC1)c1ccccc1Cl,0.3,inactive,
CCOC(=O)c1c(-c2ccccc2)oc2cc(Br)c(O)c(C=O)c12,0.5,inactive,
CCCc1c(-c2ccccc2F)ncn1Cc1ccccc1OC,1.4,inactive,
CCOC1=C2[C@@H](CN(S(=O)(=O)c3ccc(C)cc3)[C@H]2c2ccccc2F)[C@H]2C(=O)N(Cc3ccccc3)C(=O)[C@H]2C1,1.5,inactive,
CCC(C)CN1C(=O)CSCC1(C)C(=O)NCc1ccccc1 (stereo not drawn),1.5,inactive,
COc1ccc(N(Cc2cc3ccc(C)cc3[nH]c2=O)S(=O)(=O)c2ccccc2)cc1,9.4,,37.5% (active)
CNC(=S)NNC(=O)c1oc2nc(-c3ccccc3)cc(-c3ccco3)c2c1N,2.3,inactive,
Cc1cc(C(=O)N2CCCC2(C)C(=O)O)c(C)o1 (stereo not drawn),1.3,inactive,
CCN1C[C@@H]2[C@@H]3C(=O)N(C)C(=O)[C@@H]3[C@](C)(C1=O)N2C(=O)c1ccccc1,10.9,,43.5% (active)
O=S1(=O)CC(N2CCN(c3ccccn3)CC2)CN1Cc1ccc(F)cc1 (stereo not drawn),0.9,inactive,
CNC[C@H]1OCc2cnnn2CCCC(=O)N([C@H](C)CO)C[C@@H]1C,0.8,inactive,
COc1ccc2nc(N3C(=O)C(O)=C(C(=O)c4ccco4)C3c3ccco3)sc2c1 (stereo not drawn),0.8,inactive,

# Reference: PubChem BioAssay AID624256 (NMMLSC, 2012)
